Assay results: PubChem BioAssay (EPA / NIEHS)
Activity calls are given as the source filed them. Rule for the calls: active = hit-call score of the fitted dose curve at least 0.9, where 1 is the maximum; inactive = score below 0.9.

Read-out: solute carrier (SLCO1B1), SLCO1B1 (gene 10599)
Experiment: LTEA_HepaRG_SLCO1B1: Life Technologies and Expression Analysis (LTEA) Assay for solute carrier (SLCO1B1) using HepaRG (AID 2283530)
Settings: mRNA level, 48 h; actives raise or lower the signal
How it was run: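 SLCO1B1 transcript levels were quantified by TaqMan qRT-PCR using three housekeeping genes for normalization. This followed 48 h chemical exposure (100 uM top, half-log, 8 points, 0.5% DMSO) of HepaRG liver cells, with gain or loss fitted relative to DMSO.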

Row | Compound | outcome | AC50
1 | CCOP(=O)(SC(C)CC)N1CCSC1=O (stereo not drawn) | inactive | –
2 | CCCSP(=O)(OCC)Oc1ccc(Br)cc1Cl (stereo not drawn) | inactive | –
3 | CSc1nnc(C(C)(C)C)c(=O)n1N | inactive | –
4 | Cc1ccn2nc(S(=O)(=O)Nc3c(F)cccc3F)nc2n1 | inactive | –
5 | CC(C)=CC1C(C(=O)OCN2C(=O)C3=C(CCCC3)C2=O)C1(C)C (stereo not drawn) | inactive | –
6 | FC(F)C(F)(F)OCC(Cn1cncn1)c1ccc(Cl)cc1Cl (stereo not drawn) | – | 70.4 µM (active)
7 | CC(C1CC1)C(O)(Cn1cncn1)c1ccc(Cl)cc1 (stereo not drawn) | inactive | –
8 | Cc1cc(C2CC2)nc(Nc2ccccc2)n1 | inactive | –
9 | COc1cccc(C(=O)NN(C(=O)c2cc(C)cc(C)c2)C(C)(C)C)c1C | inactive | –
10 | C[N+]1(C)CCCCC1 | inactive | –
11 | CC[C@H](C)[C@H]1O[C@]2(C=C[C@@H]1C)C[C@@H]1C[C@@H](C/C=C(\C)[C@@H](O[C@H]3C[C@H](OC)[C@@H](O[C@H]4C[C@H](OC)[C@@H](NC)[C@H](C)O4)[C@H](C)O3)[C@@H](C)/C=C/C=C3\CO[C@@H]4[C@H](O)C(C)=C[C@@H](C(=O)O1)[C@]34O)O2 | – | 19.9 µM (active)
12 | COP(=O)(OC)C(O)C(Cl)(Cl)Cl (stereo not drawn) | inactive | –
13 | S=C1NCCN1 | – | 0.24 µM (active)
14 | CCNc1nc(Cl)nc(NC(C)(C)C#N)n1 | inactive | –
15 | CON=C(C(=O)OC)c1ccccc1CON=C(C)c1cccc(C(F)(F)F)c1 | inactive | –
16 | CCCCOC(=O)c1ccccc1C(=O)O | inactive | –
17 | Nc1nc(N)nc(NC2CC2)n1 | inactive | –
18 | C[Si](Cn1cncn1)(c1ccc(F)cc1)c1ccc(F)cc1 | – | 74.4 µM (active)
